From PubChem BioAssay (NCI)
The panel holds about 83,000 compounds, 20% with a hit somewhere; the sample as a whole holds those more often.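 Interpretation: 100, growth as untreated; towards 0, rising growth inhibition; 0, no net growth; 0 to -100, cell death. Compounds scoring below 10 were considered active.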 Values without a mark were called inactive. The source made the active and inactive calls.

tested on: MDA-MB-468 breast; assay: NCI-60 one-dose screen, 48 h (100 = growth as untreated, 0 = no growth, -100 = all killed); settings: 10 µM unless noted

Compound	growth
C=CCc1c2c(c(OC)c3ccoc13)C(=O)/C(=C/c1ccccc1OC)O2	-3.89% (active)
COc1ccc(C2=Cn3c(CCC(=O)c4nc5ccccc5[nH]4)nnc3SC2)cc1	77.4%
Cc1cc(N=Nc2ccc(-c3ccc(N=Nc4ccc(O)c(C(=O)O)c4)cc3)cc2)c(N)c(N=Nc2ccc(C(=O)O)cc2)c1N	92.6%
COc1cc(CC(=O)n2ncc3ccc(N)cc32)cc(OC)c1OC	94.8%
O=C(O)/C=C/C(=O)c1ccc(Cl)cc1	124%
NS(=O)(=O)c1ccc(N/C=C/C(=O)c2cc3ccccc3oc2=O)cc1	90.4%
CCN1CC(=O)N(/N=C2\C(=O)Nc3ccccc32)C1=S	73.1%
COc1c(O)cc2oc3cc(O)c(CC=C(C)C)c(O)c3c(=O)c2c1C/C=C(\C)CCC=C(C)C	82.1%
COc1ccc(-c2oncc2-c2cc(OC)c3c(c2)OCO3)cc1	10.3%
COC(=O)[C@@]1(C)CC[C@]2(C)CC[C@]3(C)C(=CC(=O)[C@@H]4[C@@]5(C)Cc6c(n(CC#CCN7CCN(C)CC7)c7ccccc67)C(C)(C)[C@@H]5CC[C@]43C)[C@@H]2C1	69.1%
O=C(Nc1ccc2cc3ccc(NC(=O)NC4CCCCC4)cc3nc2c1)NC1CCCCC1	105%
CC(=O)Nc1ccc(/C=C2\SC(=S)N(/C=C(\C(C)=O)C(N)=O)C2=O)cc1	108%
C[C@@]1(N2C(=O)OC[C@@H]2c2ccccc2)C(=O)N([C@H](CC(=O)N2CCC(N3CCCCC3)CC2)C(=O)NCc2cccc(C(F)(F)F)c2)[C@@H]1/C=C/c1ccccc1	23.7%
CN1CCN(c2ccc(Nc3nc(NCCNS(=O)(=O)c4ccc5ccccc5c4)c4sccc4n3)cc2)CC1	2.8% (active)
S=C(c1ccccc1)N1CCN(c2cccc(Cl)c2)CC1	105%
Cc1ccc(S(=O)(=O)c2nc(-c3ccccc3)oc2S(C)(=O)=O)cc1	-59.3% (active)
COc1ccc(C)cc1NC(=O)SC(C)C	91.9% [100 µM]
CCCCC/C=C\C/C=C/CCCCCCCCNC(=O)Nc1ccc([N+](=O)[O-])cc1	84.5%
CSc1nc2ccc(C)cc2cc1/C=C1/C=C(c2ccccc2)NC1=O	49.1%
CCCCCN(CCCCC)CCC[C@@H](C)[C@H]1CC[C@H]2[C@@H]3[C@H](OCCCN)C[C@@H]4C[C@H](OCCCN)CC[C@]4(C)[C@H]3C[C@H](OCCCN)[C@]12C	71.1%
COc1ccc(-c2nc3ccc(-c4nc5ccc(N6CCN(c7ccccc7)CC6)cc5[nH]4)cc3[nH]2)cc1OC	-46.1% (active)
CCOP(=O)(O)OP(=O)(O)OCC	107%
Cc1c(O)c(=O)ccn1-c1nc2ccccc2s1	103%
Cn1cc(-c2csc(-c3cn(C)c4ncccc34)n2)c2cc(Br)cnc21	-28.4% (active)
C=C1C(=O)O[C@H]2[C@H]1CC/C(COC(=O)/C=C/c1cccnc1)=C\CC[C@@]1(C)O[C@@H]21	10.9%
CC(C)[C@]12O[C@H]1[C@@H]1O[C@]13[C@]1(O[C@H]1C[C@H]1C4=C(CC[C@@]13C)C(=O)OC4)[C@@H]2OC(=O)CN(C)C	-55.2% (active)
COc1ccccc1/C=N/NC1=NC2C(N1)N(C)C(=O)N2C (configuration not stated)	106%
